System: Vero E6 infected with SARS-CoV-2
Assay: inhibition of SARS-CoV-2 cytopathic effect; higher = more antiviral protection, active = above 15
Settings: 48 h

Measured: inhibition of SARS-CoV-2 cytopathic effect

c1ccc2c(c1)CCCC2C1=NCCN1 (stereo not given) [tetrahydrozoline]
inactive: 1 nM 0.31% | 8.33 nM -1.09% | 100 nM 2.06% | 833.33 nM 1.39% | 10000 nM 0.27%

CCCCCCOC(=O)NC(=N)c1ccc(NCc2nc3cc(C(=O)N(CCC(=O)OCC)c4ccccn4)ccc3n2C)cc1 [dabigatran-etexilate]
inactive: 1 nM 1% | 8.33 nM 2.6% | 100 nM 1.5% | 833.33 nM 1.44% | 10000 nM -2.8%

CC(CN1c2ccccc2Sc2ccccc21)N(C)C (stereo not given) [promethazine]
inactive: 1 nM -0.13% | 8.33 nM -0.16% | 100 nM -1.28% | 833.33 nM 0.5% | 10000 nM 3.03%

CC(C)=CCC[C@](C)(O[C@@H]1O[C@H](CO)[C@@H](O)[C@H](O)[C@H]1O)[C@H]1CC[C@]2(C)[C@@H]1[C@H](O)C[C@@H]1[C@@]3(C)CC[C@H](O)C(C)(C)[C@@H]3CC[C@]12C [ginsenoside-C-K]
inactive: 1 nM 3.53% | 8.33 nM 3.09% | 100 nM 3.64% | 833.33 nM -0.21% | 10000 nM 2.52%

COc1c(Nc2ccc(S(C)(=O)=O)nc2C)ncnc1OC1CCN(C(=O)OC(C)C)CC1
inactive: 1 nM -1.98% | 8.33 nM 0.8% | 100 nM 0.06% | 833.33 nM -1.17% | 10000 nM -1.76%

CC[C@H]1OC(=O)[C@@](C)(F)C(=O)[C@H](C)[C@@H](O[C@@H]2O[C@H](C)C[C@H](N(C)C)[C@H]2O)[C@](C)(OC)C[C@@H](C)C(=O)[C@H](C)[C@H]2N(CCCCn3cc(-c4cccc(N)c4)nn3)C(=O)O[C@]12C [solithromycin]
inactive: 1 nM 0.98% | 8.33 nM 0.59% | 100 nM 0.05% | 833.33 nM -0.9% | 10000 nM -4.38%

From the supplement of paper PMC13380429
